Values without a mark were called inactive. Entries that show only a call come without a potency. Active and inactive are the calls of the source. The call rests on the fitted dose curve.

This passage reports Potency, outcome and activity change, negative = inhibition results from PubChem BioAssay (Tox21).

Sequence of Acetylcholinesterase (Homo sapiens) (P22303 whole entry, looked up): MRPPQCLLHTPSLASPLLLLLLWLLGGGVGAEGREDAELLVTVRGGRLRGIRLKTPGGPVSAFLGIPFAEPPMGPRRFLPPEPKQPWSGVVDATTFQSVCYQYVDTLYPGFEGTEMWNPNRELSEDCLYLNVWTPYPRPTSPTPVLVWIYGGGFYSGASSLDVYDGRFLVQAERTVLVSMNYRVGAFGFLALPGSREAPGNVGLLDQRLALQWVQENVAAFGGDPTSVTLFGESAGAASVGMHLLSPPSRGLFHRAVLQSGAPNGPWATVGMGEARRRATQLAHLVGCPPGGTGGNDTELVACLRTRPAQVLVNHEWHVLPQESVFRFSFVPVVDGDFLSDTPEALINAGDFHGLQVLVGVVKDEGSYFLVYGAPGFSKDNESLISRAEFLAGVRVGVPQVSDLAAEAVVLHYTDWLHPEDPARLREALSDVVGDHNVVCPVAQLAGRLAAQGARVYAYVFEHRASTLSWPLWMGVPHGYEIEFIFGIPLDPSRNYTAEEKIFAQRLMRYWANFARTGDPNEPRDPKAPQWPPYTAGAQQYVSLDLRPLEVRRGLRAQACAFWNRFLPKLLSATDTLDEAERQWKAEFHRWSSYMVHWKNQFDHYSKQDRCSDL

The experiment has as its target Acetylcholinesterase (Homo sapiens) (UniProt P22303). The experiment in a line: Acetylcholinesterase (AChE) small molecule antagonists: enzyme-based qHTS assay with human liver microsomes (AID 1347399). Further: nearly all actives have a fitted effect of over 60% in size. Particulars: Potency: qHTS inhibition; outcome: qHTS inhibition; series mostly up to 115 µM. A digest of the protocol: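 Recombinant human AChE (50 mU/mL in the enzyme mix) and human liver microsomes (0.25 mg/mL final) were preincubated with compound and NADPH (0.25 mg/mL final) for 30 min at 37 C. Acetylthiocholine/DTNB was then added; thiocholine was read colorimetrically after 10 min at room temperature.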
On the technique in general: Quantitative high-throughput screening tests each substance at several concentrations.
As for `O=C1O[C@H]([C@@H](O)CO)C(O)=C1O`, the Potency entry was “inactive”.

`O=C(CCCCC(=O)Nc1c(I)cc(I)c(C(=O)O)c1I)Nc1c(I)cc(I)c(C(=O)O)c1I`: the Potency result was “inactive”.

Turning to `OC[C@H]1O[C@@H](O[C@H]2[C@H](O)[C@@H](O)[C@H](O)O[C@@H]2CO)[C@H](O)[C@@H](O)[C@H]1O`, the Potency result is “inactive”.

As to `CC(=O)CC(C)(C)C1CCCCC1`, the Potency entry is “inactive”.

As to `CC(=O)C(=O)O`, the Potency result is “inactive”.

`CCCCCCCCCCCCOCCOCCOCCOCCOCCOCCOCCOCCOCCO`: the Potency entry is “inactive”.

In the case of `CCCCC(CC)COS(=O)(=O)O` (stereo not given), the Potency result was “inactive”.

On to `C=C1CC/C=C(\C)CC[C@@H]2[C@@H]1CC2(C)C`, for which the Potency result was “inactive”.

Turning to `NC(=O)Cc1cccc2ccccc12`, the Potency entry is “inactive”.

Regarding `CC(C)c1ccc(C(=O)N=C(N)N)cc1S(C)(=O)=O`, the molecule was classed as inactive.

As to `CC(C)CCOCCC(C)C`, the Potency entry is “inactive”.

As for `CNC(=O)CN(CCN(CCN(CC(=O)[O-])CC(=O)NC)CC(=O)[O-])CC(=O)[O-].O.[Gd+3]`, the Potency result is “inactive”.

For the molecule `CC(=O)c1ccc(C)cc1`, the Potency entry was “inactive”.

Take `C[C@](N)(Cc1ccc(O)cc1)C(=O)O`: the activity change, negative = inhibition was -2.1% [at 10.5 µM].

With `COc1ccc(C)cc1[N+](=O)[O-]`, the Potency entry was “inactive”.

In the case of `O[C@@H]([C@H](O)[C@H](O)CBr)[C@H](O)CBr`, the Potency result is “inactive”.

For the molecule `Clc1ccccn1`, the Potency entry is “inactive”.

With `CCOc1ccccc1C(N)=O`, the Potency entry was “inactive”.

`CC(C)C(=O)c1c(C(C)C)nn2ccccc12`: the Potency entry is “inactive”.

Consider `NS(=O)(=O)c1cc2c(cc1Cl)NC=NS2(=O)=O`, for which the Potency entry was “inactive”.

`Cc1cccc(C(=O)O)c1`: the Potency entry was “inactive”.

`N[C@@H](Cc1cc(I)c(Oc2ccc(O)c(I)c2)c(I)c1)C(=O)O`: the Potency entry was “inactive”.

Take `CCCCC(CC)COC(=O)COc1ccc(Cl)cc1Cl` (stereo not given): the Potency entry is “inactive”.

In the case of `CC(C)OCC1CO1` (stereo not given), the Potency result was “inactive”.

Turning to `CCOC(=O)C(C#N)=C(c1ccccc1)c1ccccc1`, the Potency entry was “inactive”.

For the molecule `CC(C)(C)c1ccc(O)c(C(C)(C)C)c1`, the Potency entry was “inactive”.

`OCCOCCOCCO`: the Potency entry was “inactive”.

For the molecule `CC(=O)CCCCn1c(=O)c2c(ncn2C)n(C)c1=O`, the Potency result is “inactive”.

Turning to `NCCc1ccn[nH]1`, the Potency result is “inactive”.

`O=c1[nH]c(=O)n([C@H]2C[C@H](O)[C@@H](CO)O2)cc1F`: the Potency result is “inactive”.

Consider `CC1(C)[C@@H]2CC[C@]3(C2)[C@@H]1C(=O)CCC3(C)C`, for which the Potency entry is “inactive”.

Regarding `O=C(Nc1ccc(Cl)c(Cl)c1)C1CC1`, the Potency entry is “inactive”.

In the case of `CC1=NN(c2cc(S(=O)(=O)O)ccc2Cl)C(=O)C1N=Nc1ccccc1` (stereo not given), the Potency entry is “inactive”.

Take `CC/C(C)=N\O[Si](C)(O/N=C(\C)CC)O/N=C(\C)CC`: the Potency result was “inactive”.

On to `CC(C)(C)c1ccc(S)cc1`, for which the Potency result is “inactive”.

As to `CCCCCCCC(=O)OCCCCCC`, the Potency result is “inactive”.

In the case of `C=C(C)C(=O)OCCOC1CC2CC1C1C=CCC21` (stereo not given), the Potency entry was “inactive”.

As for `Oc1cccc(-c2c3nc(c(-c4cccc(O)c4)c4ccc([nH]4)c(-c4cccc(O)c4)c4nc(c(-c5cccc(O)c5)c5ccc2[nH]5)CC4)C=C3)c1`, the Potency entry is “inactive”.

On to `CC1(C)CC(N)CC(C)(CN)C1` (stereo not given), for which the Potency result is “inactive”.

With `CCCCCCCCCCCCO`, the Potency entry was “inactive”.
